Measured values published in the supplement of paper PMC10849652.
About 8,800 targets were measured; listed, in parts, are those with a hit and a random draw of the rest. About 0.5% of all pairs of compound and target were hits.

Compound: Cc1nc(Nc2ncc(C(=O)Nc3c(C)cccc3Cl)s2)cc(N2CCN(CCO)CC2)n1 [dasatinib]
Assay: log2 fold change, soluble protein after heating vs DMSO (PISA); higher = thermal stabilisation; K562 lysate, 10 uM; active = over 0.2 and 3.5 SD of the protein, either way, in both replicates (recomputed)
Outline: (§1)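 A 30 min treatment with 10 μM compound was applied to crude K562 extract at 1 mg/mL protein in PBS pH 7.4 with 1 mM MgCl2. Heating for 3 min spanned 48°C-58°C, after which aliquots were pooled, adjusted to 0.5% NP-40 at 4°C and spun at 21,000xg for 90 min. TMTpro 16plex LC-MS/MS of the supernatant, with channel sums equalised, gave values recorded as log-two fold change in thermal stability against solvent controls, from duplicates.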

Chain of UniProt O60508 (O60508 whole entry, looked up): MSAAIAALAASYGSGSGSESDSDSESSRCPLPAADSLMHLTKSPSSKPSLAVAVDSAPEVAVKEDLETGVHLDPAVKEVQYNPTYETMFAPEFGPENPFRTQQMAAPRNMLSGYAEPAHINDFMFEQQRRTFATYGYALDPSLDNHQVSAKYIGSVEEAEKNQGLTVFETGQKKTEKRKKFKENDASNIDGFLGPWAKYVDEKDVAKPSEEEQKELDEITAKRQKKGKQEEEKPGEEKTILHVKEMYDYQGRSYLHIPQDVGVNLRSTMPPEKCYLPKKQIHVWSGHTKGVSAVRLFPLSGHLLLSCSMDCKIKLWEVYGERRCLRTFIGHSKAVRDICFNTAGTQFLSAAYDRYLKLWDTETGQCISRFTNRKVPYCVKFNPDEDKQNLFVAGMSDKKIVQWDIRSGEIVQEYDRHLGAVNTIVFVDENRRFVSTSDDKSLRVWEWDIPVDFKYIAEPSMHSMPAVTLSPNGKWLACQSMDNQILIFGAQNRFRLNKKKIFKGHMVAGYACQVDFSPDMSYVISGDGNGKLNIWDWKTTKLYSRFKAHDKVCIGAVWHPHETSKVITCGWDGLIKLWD
Chain of UniProt P25440 (P25440 whole entry, looked up): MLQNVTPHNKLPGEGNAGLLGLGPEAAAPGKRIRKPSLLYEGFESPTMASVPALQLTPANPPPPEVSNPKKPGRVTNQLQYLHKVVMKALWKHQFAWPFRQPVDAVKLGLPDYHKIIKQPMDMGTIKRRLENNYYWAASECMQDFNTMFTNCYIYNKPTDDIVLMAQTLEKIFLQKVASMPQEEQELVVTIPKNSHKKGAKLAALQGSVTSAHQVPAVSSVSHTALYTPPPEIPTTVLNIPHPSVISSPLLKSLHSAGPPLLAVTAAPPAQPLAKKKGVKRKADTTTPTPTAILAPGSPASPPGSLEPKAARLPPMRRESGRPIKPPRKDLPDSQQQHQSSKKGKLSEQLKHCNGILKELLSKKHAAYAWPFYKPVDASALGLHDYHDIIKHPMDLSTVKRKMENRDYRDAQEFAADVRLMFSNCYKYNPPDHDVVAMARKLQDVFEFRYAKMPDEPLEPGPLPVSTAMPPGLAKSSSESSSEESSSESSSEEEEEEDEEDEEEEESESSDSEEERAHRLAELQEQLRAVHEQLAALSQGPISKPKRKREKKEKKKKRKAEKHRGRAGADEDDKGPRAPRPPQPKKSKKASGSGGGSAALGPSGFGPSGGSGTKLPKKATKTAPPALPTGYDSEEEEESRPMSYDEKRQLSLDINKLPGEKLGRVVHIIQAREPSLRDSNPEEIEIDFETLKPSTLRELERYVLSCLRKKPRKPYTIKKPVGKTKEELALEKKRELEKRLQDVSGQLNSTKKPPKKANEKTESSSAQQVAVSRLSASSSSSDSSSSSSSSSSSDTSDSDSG
Chain of UniProt Q99700 (Q99700 whole entry, looked up): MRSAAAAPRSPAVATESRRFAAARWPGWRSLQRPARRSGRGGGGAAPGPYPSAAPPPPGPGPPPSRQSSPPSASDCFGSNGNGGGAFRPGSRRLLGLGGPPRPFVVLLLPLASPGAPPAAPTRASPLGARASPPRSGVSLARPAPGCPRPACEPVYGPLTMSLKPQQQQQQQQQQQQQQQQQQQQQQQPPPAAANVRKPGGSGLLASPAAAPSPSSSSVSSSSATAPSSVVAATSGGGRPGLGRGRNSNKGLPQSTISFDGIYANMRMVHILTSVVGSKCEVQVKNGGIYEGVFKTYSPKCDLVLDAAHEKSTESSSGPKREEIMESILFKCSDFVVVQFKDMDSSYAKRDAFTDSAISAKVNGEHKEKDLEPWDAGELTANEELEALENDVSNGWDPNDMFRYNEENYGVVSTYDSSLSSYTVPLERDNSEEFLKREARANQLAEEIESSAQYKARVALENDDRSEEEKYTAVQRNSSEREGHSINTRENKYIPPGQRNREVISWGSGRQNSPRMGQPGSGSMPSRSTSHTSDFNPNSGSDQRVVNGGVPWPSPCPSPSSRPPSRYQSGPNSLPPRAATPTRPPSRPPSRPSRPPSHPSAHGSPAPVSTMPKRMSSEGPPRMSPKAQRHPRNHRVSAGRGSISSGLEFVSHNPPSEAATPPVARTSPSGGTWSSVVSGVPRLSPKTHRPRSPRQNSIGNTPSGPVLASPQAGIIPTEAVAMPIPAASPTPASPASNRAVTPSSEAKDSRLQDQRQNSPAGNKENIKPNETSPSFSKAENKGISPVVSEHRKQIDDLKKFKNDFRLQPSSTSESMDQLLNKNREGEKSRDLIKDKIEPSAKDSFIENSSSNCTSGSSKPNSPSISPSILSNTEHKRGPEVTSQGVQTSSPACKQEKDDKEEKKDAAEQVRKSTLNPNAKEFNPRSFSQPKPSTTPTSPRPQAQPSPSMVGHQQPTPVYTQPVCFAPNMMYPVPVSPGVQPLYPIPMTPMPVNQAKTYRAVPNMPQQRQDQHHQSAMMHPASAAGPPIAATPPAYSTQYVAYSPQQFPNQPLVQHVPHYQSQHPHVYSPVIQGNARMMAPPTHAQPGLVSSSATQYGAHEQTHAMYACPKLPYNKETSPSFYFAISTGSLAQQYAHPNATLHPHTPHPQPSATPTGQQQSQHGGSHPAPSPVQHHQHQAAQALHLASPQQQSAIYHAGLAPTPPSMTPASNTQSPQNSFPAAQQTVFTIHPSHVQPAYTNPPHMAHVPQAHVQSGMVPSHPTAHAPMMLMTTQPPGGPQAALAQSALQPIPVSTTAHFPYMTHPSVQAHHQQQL
Chain of UniProt P18859 (P18859 whole entry, looked up): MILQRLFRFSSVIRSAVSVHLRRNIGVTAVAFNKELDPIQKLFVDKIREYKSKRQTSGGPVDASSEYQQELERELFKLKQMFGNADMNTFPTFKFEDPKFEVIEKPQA
Chain of UniProt O75909 (O75909 whole entry, looked up): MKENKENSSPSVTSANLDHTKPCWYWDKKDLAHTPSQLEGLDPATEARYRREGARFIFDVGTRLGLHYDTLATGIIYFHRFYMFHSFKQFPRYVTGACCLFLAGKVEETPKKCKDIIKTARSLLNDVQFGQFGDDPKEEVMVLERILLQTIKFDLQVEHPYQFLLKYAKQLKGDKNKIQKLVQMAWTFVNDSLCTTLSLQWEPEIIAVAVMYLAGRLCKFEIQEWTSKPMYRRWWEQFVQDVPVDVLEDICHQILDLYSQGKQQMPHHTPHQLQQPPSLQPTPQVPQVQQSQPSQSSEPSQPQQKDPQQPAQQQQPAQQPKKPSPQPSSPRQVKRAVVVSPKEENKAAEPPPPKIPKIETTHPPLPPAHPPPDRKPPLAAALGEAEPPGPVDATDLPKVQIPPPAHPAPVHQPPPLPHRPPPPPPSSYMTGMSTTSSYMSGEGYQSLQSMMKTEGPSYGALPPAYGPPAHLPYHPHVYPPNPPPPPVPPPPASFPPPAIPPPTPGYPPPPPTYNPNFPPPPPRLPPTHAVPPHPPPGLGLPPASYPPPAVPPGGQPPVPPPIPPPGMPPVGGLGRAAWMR
Chain of UniProt Q8TCD1 (Q8TCD1 whole entry, looked up): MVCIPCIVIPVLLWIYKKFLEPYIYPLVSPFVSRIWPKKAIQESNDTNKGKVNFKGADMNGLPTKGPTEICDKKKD
Chain of UniProt P27824 (P27824 whole entry, looked up): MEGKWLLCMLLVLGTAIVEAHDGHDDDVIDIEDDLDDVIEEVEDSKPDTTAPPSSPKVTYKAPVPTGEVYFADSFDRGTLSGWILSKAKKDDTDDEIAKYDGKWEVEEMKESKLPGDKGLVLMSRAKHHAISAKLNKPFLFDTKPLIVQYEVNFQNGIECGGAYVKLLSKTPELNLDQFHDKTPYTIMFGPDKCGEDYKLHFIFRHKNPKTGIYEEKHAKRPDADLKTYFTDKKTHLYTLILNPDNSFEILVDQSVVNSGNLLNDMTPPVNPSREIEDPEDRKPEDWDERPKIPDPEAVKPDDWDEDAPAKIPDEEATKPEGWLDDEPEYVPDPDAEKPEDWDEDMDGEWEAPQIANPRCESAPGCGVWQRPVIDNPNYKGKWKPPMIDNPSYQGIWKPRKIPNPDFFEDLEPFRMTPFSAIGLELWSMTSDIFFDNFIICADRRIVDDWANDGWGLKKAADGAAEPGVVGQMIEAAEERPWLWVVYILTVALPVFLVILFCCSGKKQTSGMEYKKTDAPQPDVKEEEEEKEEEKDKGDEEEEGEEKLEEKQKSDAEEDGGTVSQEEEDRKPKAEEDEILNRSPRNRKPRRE
Chain of UniProt Q9Y6H1 (Q9Y6H1 whole entry, looked up): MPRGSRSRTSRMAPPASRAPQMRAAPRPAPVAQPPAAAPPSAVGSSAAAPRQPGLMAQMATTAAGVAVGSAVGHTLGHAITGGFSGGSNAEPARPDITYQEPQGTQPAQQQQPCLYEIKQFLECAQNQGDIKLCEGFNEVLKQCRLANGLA
Chain of UniProt Q9HB09 (Q9HB09 whole entry, looked up): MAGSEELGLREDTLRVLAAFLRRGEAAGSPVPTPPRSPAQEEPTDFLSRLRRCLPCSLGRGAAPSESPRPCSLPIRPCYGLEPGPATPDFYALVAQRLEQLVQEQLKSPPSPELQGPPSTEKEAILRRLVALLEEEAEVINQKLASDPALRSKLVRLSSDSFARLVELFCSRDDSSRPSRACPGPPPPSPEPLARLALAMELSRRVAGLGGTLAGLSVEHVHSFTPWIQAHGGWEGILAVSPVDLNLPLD
Chain of UniProt Q14012 (Q14012 whole entry, looked up): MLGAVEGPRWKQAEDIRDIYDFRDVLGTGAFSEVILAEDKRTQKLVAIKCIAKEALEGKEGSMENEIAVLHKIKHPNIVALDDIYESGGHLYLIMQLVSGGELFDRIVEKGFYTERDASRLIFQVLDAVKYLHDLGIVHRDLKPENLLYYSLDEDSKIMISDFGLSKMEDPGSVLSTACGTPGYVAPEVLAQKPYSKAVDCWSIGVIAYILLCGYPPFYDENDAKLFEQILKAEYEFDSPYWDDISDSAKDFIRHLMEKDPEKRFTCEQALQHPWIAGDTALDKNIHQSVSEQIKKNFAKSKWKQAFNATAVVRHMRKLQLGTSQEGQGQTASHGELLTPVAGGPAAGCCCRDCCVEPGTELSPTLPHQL
Chain of UniProt Q8N4Q1 (Q8N4Q1 whole entry, looked up): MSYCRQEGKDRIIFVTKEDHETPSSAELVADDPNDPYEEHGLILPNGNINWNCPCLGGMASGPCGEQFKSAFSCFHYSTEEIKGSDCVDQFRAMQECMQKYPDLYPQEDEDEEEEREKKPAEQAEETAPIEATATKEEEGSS

Row | Target | log2 fold change
1 | ATXN2 (UniProt Q99700) | 0.023 (inactive)
2 | CHCHD2 (UniProt Q9Y6H1) | 0.016 (inactive)
3 | CDC40 (UniProt O60508) | -0.005 (inactive)
4 | CCNK isoform 4 (UniProt O75909) | -0.051 (inactive)
5 | C18orf32 (UniProt Q8TCD1) | -0.026 (inactive)
6 | CHAF1A (UniProt Q13111) | -0.068 (inactive)
7 | CAMK2G isoform 8 (UniProt Q13555) | -0.034 (inactive)
8 | CBX1 (UniProt P83916) | 0.017 (inactive)
9 | ATP5PF isoform 2 (UniProt P18859) | 0.026 (inactive)
10 | CCNB1 (UniProt P14635) | -0.016 (inactive)
11 | BCL2L12 (UniProt Q9HB09) | -0.129 (inactive)
12 | ATP11A (UniProt P98196) | 0.018 (inactive)
13 | CAMK1 (UniProt Q14012) | 0.021 (inactive)
14 | CAMLG (UniProt P49069) | 0.017 (inactive)
15 | CHAC2 (UniProt Q8WUX2) | -0.022 (inactive)
16 | CANX isoform 2 (UniProt P27824) | 0.012 (inactive)
17 | BRD2 isoform 2 (UniProt P25440) | 0.011 (inactive)

Compound: Cc1ncc(-c2ccnc(Nc3ccc(S(C)(=O)=O)cc3)n2)n1C(C)C
Assay: as above
Outline: as §1

Row | Target | log2 fold change
18 | BLOC1S6 (UniProt Q9UL45) | 0.093 (inactive)
19 | BAG4 (UniProt O95429) | 0.014 (inactive)
20 | CCNC (UniProt P24863) | 0.202 (inactive)
21 | CALM2 (UniProt P0DP24) | 0.022 (inactive)
22 | CEP76 (UniProt Q8TAP6) | -0.021 (inactive)
23 | CDS2 (UniProt O95674) | 0.062 (inactive)
24 | CCAR2 (UniProt Q8N163) | -0.017 (inactive)
25 | CDKN2AIP (UniProt Q9NXV6) | -0.008 (inactive)
26 | BRD3 (UniProt Q15059) | 0.025 (inactive)
27 | CEP120 (UniProt Q8N960) | -0.251 (inactive)
28 | C18orf25 (UniProt Q96B23) | -0.018 (inactive)
29 | CDAN1 (UniProt Q8IWY9) | -0.014 (inactive)
30 | ATAD1 (UniProt Q8NBU5) | -0.153 (inactive)
31 | CCT6A (UniProt P40227) | -0.007 (inactive)
32 | C5orf51 (UniProt A6NDU8) | 0.017 (inactive)
33 | CHCHD4 isoform 2 (UniProt Q8N4Q1) | -0.031 (inactive)
34 | CCPG1 isoform 5 (UniProt Q9ULG6) | 0.087 (inactive)
35 | CD63 (UniProt P08962) | -0.032 (inactive)
36 | CES2 isoform 4 (UniProt O00748) | 0.098 (inactive)
37 | CFDP1 (UniProt Q9UEE9) | 0.035 (inactive)

Row | Target | log2 fold change
38 | AURKAIP1 (UniProt Q9NWT8) | 0 (inactive)
39 | CCDC186 (UniProt Q7Z3E2) | 0.03 (inactive)
40 | ATP13A1 (UniProt Q9HD20) | 0.003 (inactive)
41 | ATXN2 (UniProt Q99700) | -0.003 (inactive)
42 | CHCHD2 (UniProt Q9Y6H1) | -0.075 (inactive)
43 | CDC40 (UniProt O60508) | 0.039 (inactive)
44 | CCNK isoform 4 (UniProt O75909) | -0.009 (inactive)
45 | C18orf32 (UniProt Q8TCD1) | 0.072 (inactive)
46 | CHAF1A (UniProt Q13111) | 0.008 (inactive)
47 | CAMK2G isoform 8 (UniProt Q13555) | 0.039 (inactive)
48 | CBX1 (UniProt P83916) | 0 (inactive)
49 | ATP5PF isoform 2 (UniProt P18859) | 0.164 (inactive)
50 | CCNB1 (UniProt P14635) | 0.369 (active)
51 | BCL2L12 (UniProt Q9HB09) | -0.004 (inactive)
52 | ATP11A (UniProt P98196) | 0.011 (inactive)
53 | CAMK1 (UniProt Q14012) | 0.064 (inactive)
54 | CAMLG (UniProt P49069) | -0.069 (inactive)
55 | CHAC2 (UniProt Q8WUX2) | -0.024 (inactive)
56 | CANX isoform 2 (UniProt P27824) | -0.02 (inactive)
57 | BRD2 isoform 2 (UniProt P25440) | -0.024 (inactive)

Compound: Cn1cc(-c2ccc3c(c2)CCN3C(=O)Cc2cccc(C(F)(F)F)c2)c2c(N)ncnc21
Assay: as above
Outline: as §1

Row | Target | log2 fold change
58 | BLOC1S6 (UniProt Q9UL45) | -0.008 (inactive)
59 | BAG4 (UniProt O95429) | 0.015 (inactive)
60 | CCNC (UniProt P24863) | -0.017 (inactive)
61 | CALM2 (UniProt P0DP24) | -0.001 (inactive)
62 | CEP76 (UniProt Q8TAP6) | -0.005 (inactive)
63 | CDS2 (UniProt O95674) | -0.005 (inactive)
64 | CCAR2 (UniProt Q8N163) | 0.018 (inactive)
65 | CDKN2AIP (UniProt Q9NXV6) | -0.014 (inactive)
66 | BRD3 (UniProt Q15059) | -0.018 (inactive)
67 | CEP120 (UniProt Q8N960) | -0.001 (inactive)
68 | C18orf25 (UniProt Q96B23) | 0.082 (inactive)
69 | CDAN1 (UniProt Q8IWY9) | -0.037 (inactive)
70 | ATAD1 (UniProt Q8NBU5) | 0.039 (inactive)
71 | CCT6A (UniProt P40227) | 0.001 (inactive)
72 | C5orf51 (UniProt A6NDU8) | 0.02 (inactive)
73 | CHCHD4 isoform 2 (UniProt Q8N4Q1) | -0.018 (inactive)
74 | CCPG1 isoform 5 (UniProt Q9ULG6) | 0.004 (inactive)
75 | CD63 (UniProt P08962) | 0.005 (inactive)
76 | CES2 isoform 4 (UniProt O00748) | -0.087 (inactive)
77 | CFDP1 (UniProt Q9UEE9) | 0.009 (inactive)

Row | Target | log2 fold change
78 | AURKAIP1 (UniProt Q9NWT8) | -0.058 (inactive)
79 | CCDC186 (UniProt Q7Z3E2) | 0.043 (inactive)
80 | ATP13A1 (UniProt Q9HD20) | 0.005 (inactive)
81 | ATXN2 (UniProt Q99700) | 0.047 (inactive)
82 | CHCHD2 (UniProt Q9Y6H1) | 0.031 (inactive)
83 | CDC40 (UniProt O60508) | 0.058 (inactive)
84 | CCNK isoform 4 (UniProt O75909) | 0.003 (inactive)
85 | C18orf32 (UniProt Q8TCD1) | 0.167 (inactive)
86 | CHAF1A (UniProt Q13111) | -0.032 (inactive)
87 | CAMK2G isoform 8 (UniProt Q13555) | -0.062 (inactive)
88 | CBX1 (UniProt P83916) | -0.027 (inactive)
89 | ATP5PF isoform 2 (UniProt P18859) | -0.013 (inactive)
90 | CCNB1 (UniProt P14635) | -0.021 (inactive)
91 | BCL2L12 (UniProt Q9HB09) | 0.046 (inactive)
92 | ATP11A (UniProt P98196) | 0.035 (inactive)
93 | CAMK1 (UniProt Q14012) | 0.008 (inactive)
94 | CAMLG (UniProt P49069) | 0.064 (inactive)
95 | CHAC2 (UniProt Q8WUX2) | 0.036 (inactive)
96 | CANX isoform 2 (UniProt P27824) | -0.02 (inactive)
97 | BRD2 isoform 2 (UniProt P25440) | -0.048 (inactive)
